Results reported in the supplement of paper PMC10849652.
About 7,900 targets were measured; listed, in parts, are those with a hit and a random draw of the rest. About 0.6% of all pairs of compound and target were hits. Unmarked numbers belong to inactive results.

How the values were obtained:
Test in all cases: log2 fold change, soluble protein after heating vs DMSO (PISA); higher = thermal stabilisation; K562 cells, 10 uM, 30 min; active = over 0.2 and 3.5 SD of the protein, either way, in both replicates (recomputed)
[1] = compound: CS(=O)(=O)c1ccc(-c2cnc(N)c(C(=O)Nc3ccccc3)n2)cc1
Method in brief: (§1)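 Thermal stability values are relative to control samples and come from duplicates. They are expressed as log2 fold changes. For measurement, K562 cells (2×10^6 cells/mL) received 10 μM compound for 30 min, and aliquots were heated for 3 min over 48°C-58°C, pooled, and extracted at 4°C in PBS with 0.5% NP-40. Soluble protein, the supernatant after 21,000xg for 90 min, was quantified by TMTpro 16plex LC-MS/MS with equalised channel sums.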

[2] = compound: C[C@@H](Oc1cc(-c2cnn(C3CCNCC3)c2)cnc1N)c1c(Cl)ccc(F)c1Cl [crizotinib]
Method in brief: as §1

[3] = compound: C[C@@H]1COCCN1C2=NC(=NC(=C2)C3(CC3)S(=O)(=O)C)C4=C5C=CNC5=CC=C4
Method in brief: as §1

[4] = compound: C[C@H](C1=CC=C(C=C1)C(=O)NC2=C3C=CNC3=NC=C2)N
Method in brief: as §1

[5] = compound: C[C@H](Nc1ncnc2nc[nH]c12)c1cc2cccc(Cl)c2c(=O)n1-c1ccccc1 [duvelisib]
Method in brief: as §1

[6] = compound: Cc1cc(Nc2cc(CN3CCOCC3)c3nc(C)c(Cc4ccc(Cl)cc4F)n3n2)n[nH]1 [gandotinib]
Method in brief: as §1

[7] = compound: Cc1cc(Nc2cc(N3CCN(C)CC3)nc(Sc3ccc(NC(=O)C4CC4)cc3)n2)n[nH]1 [tozasertib]
Method in brief: as §1

[8] = compound: Cc1cc(SCc2sc(-c3ccc(C(F)(F)F)cc3)nc2C)ccc1OCC(=O)O
Method in brief: as §1

[9] = compound: Cc1ccc(-n2nc(C(C)(C)C)cc2NC(=O)Nc2ccc(OCCN3CCOCC3)c3ccccc23)cc1 [doramapimod]
Method in brief: as §1

[10] = compound: Cc1ccc(C(=O)N(CCCN)[C@@H](c2nc3cc(Cl)ccc3c(=O)n2Cc2ccccc2)C(C)C)cc1 [ispinesib]
Method in brief: as §1

Chain of UniProt Q96GE9 (Q96GE9 whole entry, looked up): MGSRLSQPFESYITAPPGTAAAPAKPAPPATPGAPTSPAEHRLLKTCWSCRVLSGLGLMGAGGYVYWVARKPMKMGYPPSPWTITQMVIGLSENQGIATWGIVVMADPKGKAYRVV
Chain of UniProt Q96E09 (Q96E09 whole entry, looked up): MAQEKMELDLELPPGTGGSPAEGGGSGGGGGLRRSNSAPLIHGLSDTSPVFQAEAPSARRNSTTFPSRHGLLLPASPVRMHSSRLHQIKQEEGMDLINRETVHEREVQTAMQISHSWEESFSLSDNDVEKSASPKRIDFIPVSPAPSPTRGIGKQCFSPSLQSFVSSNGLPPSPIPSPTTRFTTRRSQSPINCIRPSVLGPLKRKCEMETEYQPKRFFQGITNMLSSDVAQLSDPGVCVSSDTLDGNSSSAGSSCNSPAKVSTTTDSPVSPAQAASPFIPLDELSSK
Chain of UniProt P06730 (P06730 whole entry, looked up): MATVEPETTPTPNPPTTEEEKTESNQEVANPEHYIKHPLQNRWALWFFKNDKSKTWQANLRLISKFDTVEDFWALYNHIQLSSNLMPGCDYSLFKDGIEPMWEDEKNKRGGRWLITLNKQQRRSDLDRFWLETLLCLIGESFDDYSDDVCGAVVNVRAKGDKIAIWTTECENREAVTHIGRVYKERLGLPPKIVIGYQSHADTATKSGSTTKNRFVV
Chain of UniProt Q16531 (Q16531 whole entry, looked up): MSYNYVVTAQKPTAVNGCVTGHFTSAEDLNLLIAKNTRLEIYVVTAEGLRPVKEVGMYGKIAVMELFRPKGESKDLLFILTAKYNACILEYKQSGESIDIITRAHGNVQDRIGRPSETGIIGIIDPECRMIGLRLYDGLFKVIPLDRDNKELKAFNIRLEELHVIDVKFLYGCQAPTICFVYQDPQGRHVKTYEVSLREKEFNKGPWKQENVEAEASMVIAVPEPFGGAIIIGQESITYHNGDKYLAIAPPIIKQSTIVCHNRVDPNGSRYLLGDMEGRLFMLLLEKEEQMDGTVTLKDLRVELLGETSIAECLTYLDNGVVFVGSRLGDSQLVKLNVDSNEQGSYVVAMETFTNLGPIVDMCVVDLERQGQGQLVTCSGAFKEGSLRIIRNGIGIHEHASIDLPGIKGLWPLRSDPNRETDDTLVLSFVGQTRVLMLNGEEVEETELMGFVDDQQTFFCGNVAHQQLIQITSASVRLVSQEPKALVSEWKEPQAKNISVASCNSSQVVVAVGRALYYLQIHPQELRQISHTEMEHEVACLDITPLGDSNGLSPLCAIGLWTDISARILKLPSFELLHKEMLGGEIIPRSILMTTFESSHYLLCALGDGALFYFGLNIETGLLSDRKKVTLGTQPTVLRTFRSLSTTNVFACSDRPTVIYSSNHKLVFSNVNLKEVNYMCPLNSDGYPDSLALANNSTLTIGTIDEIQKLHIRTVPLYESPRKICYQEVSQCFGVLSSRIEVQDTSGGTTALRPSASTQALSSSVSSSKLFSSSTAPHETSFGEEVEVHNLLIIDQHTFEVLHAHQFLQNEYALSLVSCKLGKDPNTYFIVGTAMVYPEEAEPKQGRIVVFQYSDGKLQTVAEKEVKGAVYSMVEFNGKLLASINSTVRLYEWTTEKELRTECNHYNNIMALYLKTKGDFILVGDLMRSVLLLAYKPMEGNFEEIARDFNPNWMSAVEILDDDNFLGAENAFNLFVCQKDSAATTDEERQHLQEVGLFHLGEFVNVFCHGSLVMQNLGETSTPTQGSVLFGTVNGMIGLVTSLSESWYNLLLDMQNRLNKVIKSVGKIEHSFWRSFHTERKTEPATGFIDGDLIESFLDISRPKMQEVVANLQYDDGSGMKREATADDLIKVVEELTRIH
Chain of UniProt Q86UK5 (Q86UK5 whole entry, looked up): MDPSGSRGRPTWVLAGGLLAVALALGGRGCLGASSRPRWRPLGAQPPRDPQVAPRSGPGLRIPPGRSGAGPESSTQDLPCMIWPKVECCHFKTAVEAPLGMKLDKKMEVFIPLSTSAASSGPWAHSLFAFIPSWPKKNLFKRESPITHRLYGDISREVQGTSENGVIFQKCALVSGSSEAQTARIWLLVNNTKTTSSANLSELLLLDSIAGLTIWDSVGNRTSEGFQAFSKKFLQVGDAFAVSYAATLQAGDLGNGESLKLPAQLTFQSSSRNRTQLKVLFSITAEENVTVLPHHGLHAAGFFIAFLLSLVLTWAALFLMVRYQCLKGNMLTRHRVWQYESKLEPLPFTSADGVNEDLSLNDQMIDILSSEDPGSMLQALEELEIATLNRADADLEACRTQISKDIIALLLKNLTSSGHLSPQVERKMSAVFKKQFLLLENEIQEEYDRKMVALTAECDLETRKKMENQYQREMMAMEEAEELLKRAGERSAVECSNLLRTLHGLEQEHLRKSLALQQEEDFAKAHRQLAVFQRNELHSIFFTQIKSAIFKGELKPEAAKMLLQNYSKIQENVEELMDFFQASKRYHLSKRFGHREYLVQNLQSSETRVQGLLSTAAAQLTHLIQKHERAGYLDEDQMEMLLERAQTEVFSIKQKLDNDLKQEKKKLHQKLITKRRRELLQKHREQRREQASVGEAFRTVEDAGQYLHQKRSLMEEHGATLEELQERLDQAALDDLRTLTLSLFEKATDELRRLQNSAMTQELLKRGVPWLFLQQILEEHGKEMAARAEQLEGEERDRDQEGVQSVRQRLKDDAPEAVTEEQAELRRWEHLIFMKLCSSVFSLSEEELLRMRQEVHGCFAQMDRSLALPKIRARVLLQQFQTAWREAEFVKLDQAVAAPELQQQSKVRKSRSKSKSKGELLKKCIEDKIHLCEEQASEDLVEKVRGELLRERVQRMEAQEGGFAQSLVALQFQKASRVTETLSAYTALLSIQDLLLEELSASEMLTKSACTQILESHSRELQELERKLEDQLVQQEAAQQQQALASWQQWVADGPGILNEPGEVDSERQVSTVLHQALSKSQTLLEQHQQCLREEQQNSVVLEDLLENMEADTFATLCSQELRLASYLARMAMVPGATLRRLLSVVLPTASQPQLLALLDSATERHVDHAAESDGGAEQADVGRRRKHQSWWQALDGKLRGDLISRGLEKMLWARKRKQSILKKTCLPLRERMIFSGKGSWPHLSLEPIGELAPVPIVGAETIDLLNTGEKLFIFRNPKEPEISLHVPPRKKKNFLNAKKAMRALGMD
Chain of UniProt Q96KP1 (Q96KP1 whole entry, looked up): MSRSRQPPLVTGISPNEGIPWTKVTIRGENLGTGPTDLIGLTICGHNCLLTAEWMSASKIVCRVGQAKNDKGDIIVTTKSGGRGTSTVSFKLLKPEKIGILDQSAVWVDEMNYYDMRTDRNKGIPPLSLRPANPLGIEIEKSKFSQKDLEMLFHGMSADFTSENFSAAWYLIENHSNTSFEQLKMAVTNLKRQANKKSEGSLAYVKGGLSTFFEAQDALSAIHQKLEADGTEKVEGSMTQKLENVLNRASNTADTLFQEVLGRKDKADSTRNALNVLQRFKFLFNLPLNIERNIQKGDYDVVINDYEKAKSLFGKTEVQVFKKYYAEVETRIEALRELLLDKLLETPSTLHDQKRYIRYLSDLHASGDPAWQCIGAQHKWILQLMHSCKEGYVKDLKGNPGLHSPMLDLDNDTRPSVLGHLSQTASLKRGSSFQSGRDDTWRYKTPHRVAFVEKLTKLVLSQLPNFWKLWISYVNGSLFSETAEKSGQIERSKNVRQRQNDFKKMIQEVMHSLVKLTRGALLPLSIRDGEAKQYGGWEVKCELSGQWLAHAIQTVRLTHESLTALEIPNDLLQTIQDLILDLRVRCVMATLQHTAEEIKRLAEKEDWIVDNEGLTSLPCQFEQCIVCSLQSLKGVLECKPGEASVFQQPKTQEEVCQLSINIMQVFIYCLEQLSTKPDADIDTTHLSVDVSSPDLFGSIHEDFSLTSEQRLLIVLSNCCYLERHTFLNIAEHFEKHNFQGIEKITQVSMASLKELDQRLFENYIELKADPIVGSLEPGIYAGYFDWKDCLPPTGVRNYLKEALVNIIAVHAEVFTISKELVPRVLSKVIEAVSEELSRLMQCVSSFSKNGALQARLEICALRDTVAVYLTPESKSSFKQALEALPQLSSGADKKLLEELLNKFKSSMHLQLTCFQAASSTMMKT
Chain of UniProt Q99615 (Q99615 whole entry, looked up): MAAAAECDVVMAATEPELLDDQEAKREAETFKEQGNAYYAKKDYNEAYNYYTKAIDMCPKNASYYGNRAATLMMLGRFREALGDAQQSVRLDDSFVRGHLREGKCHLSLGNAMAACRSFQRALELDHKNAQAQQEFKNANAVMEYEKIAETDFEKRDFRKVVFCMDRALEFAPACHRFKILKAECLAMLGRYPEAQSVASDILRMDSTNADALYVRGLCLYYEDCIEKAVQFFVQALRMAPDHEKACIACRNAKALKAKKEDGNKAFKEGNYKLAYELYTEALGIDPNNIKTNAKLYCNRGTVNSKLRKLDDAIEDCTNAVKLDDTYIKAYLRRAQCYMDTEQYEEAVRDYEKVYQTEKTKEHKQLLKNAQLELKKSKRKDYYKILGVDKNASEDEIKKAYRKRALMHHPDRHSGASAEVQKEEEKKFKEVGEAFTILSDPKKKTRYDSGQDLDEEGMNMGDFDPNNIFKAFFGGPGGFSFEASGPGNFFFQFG
Chain of UniProt Q9NRY5 (Q9NRY5 whole entry, looked up): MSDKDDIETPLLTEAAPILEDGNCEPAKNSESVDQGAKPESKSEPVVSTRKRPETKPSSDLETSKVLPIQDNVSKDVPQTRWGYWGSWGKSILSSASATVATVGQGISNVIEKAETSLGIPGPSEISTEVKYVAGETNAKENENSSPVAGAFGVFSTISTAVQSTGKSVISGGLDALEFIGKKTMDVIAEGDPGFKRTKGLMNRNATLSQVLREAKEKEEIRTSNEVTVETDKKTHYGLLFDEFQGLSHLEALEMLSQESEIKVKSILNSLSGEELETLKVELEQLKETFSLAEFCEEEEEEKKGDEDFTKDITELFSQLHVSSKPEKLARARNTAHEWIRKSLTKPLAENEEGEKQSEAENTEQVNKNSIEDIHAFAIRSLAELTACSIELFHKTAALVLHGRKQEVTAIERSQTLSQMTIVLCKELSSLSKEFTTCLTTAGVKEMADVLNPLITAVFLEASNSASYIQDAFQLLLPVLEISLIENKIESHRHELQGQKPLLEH

Target	log2 fold change [1]	log2 fold change [2]	log2 fold change [3]	log2 fold change [4]	log2 fold change [5]	log2 fold change [6]	log2 fold change [7]	log2 fold change [8]	log2 fold change [9]	log2 fold change [10]
DHRS3 (UniProt O75911)	0.083	0.093	0.115	0.069	0.027	-0.027	-0.089	-0.049	-0.037	0.015
DHCR24 (UniProt Q15392)	0.229	0.428	0.076	0.056	0.027	-0.025	0.276	-0.063	0.982 (active)	-0.053
ECPAS (UniProt Q5VYK3)	0	-0.18	0.01	0.081	0.024	-0.115	0.048	0.099	-0.032	-0.016
DHX40 (UniProt Q8IX18)	0.018	-0.109	-0.003	0.03	0.005	-0.079	-0.089	0.01	0.065	-0.215
DNAJB1 (UniProt P25685)	-0.004	-0.004	0.084	0	0.045	-0.041	-0.001	0.059	-0.018	0.019
FAM122A (UniProt Q96E09)	0.077	-0.032	-0.267	-0.042	0.059	-0.015	0.038	-0.015	0.014	0
EVC2 (UniProt Q86UK5)	0.022	-0.061	-0.244	-0.209	-0.162	0.071	0.02	-0.052	0	0.065
EGLN1 (UniProt Q9GZT9)	0.01	-0.029	-0.064	-0.035	0.029	-0.036	0.044	0	-0.014	-0.04
DNAH10 (UniProt Q8IVF4)	0.124	0.135	-0.003	-0.055	0.077	-0.136	-0.146	-0.082	-0.003	
DHPS (UniProt M0R1T2)	-0.152									
DNAJC7 (UniProt Q99615)	0.027	-0.014	0.048	-0.028	0.019	-0.088	-0.021	0.095	-0.057	0.001
EXOC4 (UniProt Q96A65)	0.003	-0.275	-0.099	0.098	-0.028	-0.068	0.041	0.162	0.016	-0.29
EEF1G isoform 2 (UniProt P26641)	0.011	0.015	-0.028	0.006	-0.011	-0.061	0.046	0.061	-0.013	0.061
EIF4E isoform 2 (UniProt P06730)	0.198	0.165	0.4 (active)	-0.099	0.143	-0.006	0.003	-0.02	-0.045	0.159
ERLIN1 (UniProt O75477)	0.012	-0.039	-0.038	0.099	-0.021	-0.04	0.025	0.148	0.057	-0.27 (active)
EXOC8 (UniProt Q8IYI6)	-0.062	-0.32 (active)	0.109	0.053	0.004	-0.203	0.048	0.063	0.007	-0.364 (active)

Target	log2 fold change [1]	log2 fold change [2]	log2 fold change [3]	log2 fold change [4]	log2 fold change [5]	log2 fold change [6]	log2 fold change [7]	log2 fold change [8]	log2 fold change [9]	log2 fold change [10]
CTSA (UniProt P10619)	0.032	-0.563 (active)	0.002	-0.036	-0.039	0.043	0.011	0.003	0.009	-0.237 (active)
EXOC6 (UniProt Q8TAG9)	0.001	-0.206	-0.038	0.033	-0.095	-0.098	0.037	0.1	0.02	-0.363 (active)
DPP8 (UniProt Q6V1X1)	0.04	-0.003	0.011	-0.048	0.025	-0.038	-0.027	0.006	0.008	0.019
ERLIN2 (UniProt O94905)	-0.017	-0.034	-0.167	0.068	-0.032	-0.044	0.009	0.155	0.057	-0.251 (active)
FAM114A2 (UniProt Q9NRY5)	-0.005	-0.197	0.026	-0.026	0.014	-0.06	0.002	0.011	-0.052	-0.096
DDB1 (UniProt Q16531)	0.005	0.033	0.026	-0.039	0.02	-0.028	-0.013	-0.037	-0.033	0.009
DCTN1 isoform 4 (UniProt Q14203)	-0.013	-0.112	0.015	0.131	-0.045	0.016	0.037	0.111	0.088	-0.141
DCAF16 (UniProt Q9NXF7)	0.058	0.001	0.176	-0.103	0.054	0.069	0.079	0.17	-0.005	0.036
DHPS (UniProt P49366)	0.015	-0.008	0.043	-0.047	0.059	0.032	-0.046	-0.054	0.051	0.067
EXOC2 (UniProt Q96KP1)	0.006	-0.308	-0.112	0.101	-0.081	0.009	0.017	0.119	0.06	-0.394 (active)
DMAC1 (UniProt Q96GE9)	0.023	0.034	0.037	0.005	0.166	-0.087	-0.153	-0.22	0.066	-0.108
DAB2 (UniProt P98082)	-0.04	-0.099	0.049	-0.052	-0.021	-0.021	-0.023	0.069	0.022	-0.091
EPHX2 (UniProt P34913)	0.036	0.169	0.194	-0.019	0.029	-0.018	0.144	-0.032	-0.016	-0.01
FAM50A (UniProt Q14320)	0.009	0.129	0.026	-0.06	-0.03	0.147	0.089	0.092	-0.061	0.095
DCAF13 (UniProt Q9NV06)	-0.086	0.067	-0.538 (active)	0.273	-0.105	0.221	0.007	-0.033	0.173	-0.1
